# What was measured:
# Assay in all cases: DAPPL (digital affinity profiling via proximity ligation, sequencing); 10 mM Tris-HCl pH 7.5, 50 mM NaCl, 1 mM DTT, 4% glycerol, room temperature, 30 min; GST-TFs on glutathione beads, 16-mer random dsDNA library, 0.1% formaldehyde crosslink after washing; high values mean tight binding
# FEV = biological target: T1, FEV (Homo sapiens, UniProt Q99581 1-238); details: protein: recombinant; tags: N-terminal GST; dsDNA, one strand shown
# T1 sequence: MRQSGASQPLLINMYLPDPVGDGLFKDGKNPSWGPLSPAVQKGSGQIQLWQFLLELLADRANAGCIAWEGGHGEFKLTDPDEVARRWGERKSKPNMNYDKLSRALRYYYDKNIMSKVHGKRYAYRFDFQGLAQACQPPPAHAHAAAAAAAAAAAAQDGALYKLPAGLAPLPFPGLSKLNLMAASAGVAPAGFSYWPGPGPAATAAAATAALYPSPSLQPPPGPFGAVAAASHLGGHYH
# Procedure, shortened: (§1)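 Yeast served to express human transcription factors as GST fusions, which were then captured on glutathione beads and labelled with DNA barcodes. Pooled with a tag-only sample, they were incubated with 200 nmole of a 16-mer random double-stranded DNA library for 30 min at room temperature in Tris/NaCl/DTT/glycerol buffer, washed, crosslinked with 0.1% formaldehyde, ligated by proximity, amplified by PCR and sequenced. Dividing each hexamer's read frequency for a factor by its frequency for the tag-only sample gives the binding signal.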
# ETV5 = ETV5 (Homo sapiens, UniProt P41161 1-510); details: protein: recombinant; tags: N-terminal GST; dsDNA, one strand shown
# Chain of ETV5 (P41161 whole entry): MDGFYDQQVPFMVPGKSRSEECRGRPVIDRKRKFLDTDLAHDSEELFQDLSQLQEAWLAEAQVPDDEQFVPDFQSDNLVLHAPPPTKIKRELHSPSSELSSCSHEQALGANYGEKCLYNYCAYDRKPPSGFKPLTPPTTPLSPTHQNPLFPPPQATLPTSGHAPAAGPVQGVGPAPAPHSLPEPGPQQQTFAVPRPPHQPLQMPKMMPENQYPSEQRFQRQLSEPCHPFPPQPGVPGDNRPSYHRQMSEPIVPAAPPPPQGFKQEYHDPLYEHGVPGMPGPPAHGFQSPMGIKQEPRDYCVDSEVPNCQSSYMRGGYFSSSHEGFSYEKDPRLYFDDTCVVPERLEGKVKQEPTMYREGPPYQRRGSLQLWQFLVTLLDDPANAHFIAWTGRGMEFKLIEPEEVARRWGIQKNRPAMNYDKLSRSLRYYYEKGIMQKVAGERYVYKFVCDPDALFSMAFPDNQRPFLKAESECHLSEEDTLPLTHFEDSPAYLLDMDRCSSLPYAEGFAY
# Procedure, shortened: as §1
# HSF1 = HSF1 (Homo sapiens, UniProt Q00613 1-529); details: protein: recombinant; tags: N-terminal GST; chain copies: 3; dsDNA, one strand shown
# Chain of HSF1 (Q00613 whole entry): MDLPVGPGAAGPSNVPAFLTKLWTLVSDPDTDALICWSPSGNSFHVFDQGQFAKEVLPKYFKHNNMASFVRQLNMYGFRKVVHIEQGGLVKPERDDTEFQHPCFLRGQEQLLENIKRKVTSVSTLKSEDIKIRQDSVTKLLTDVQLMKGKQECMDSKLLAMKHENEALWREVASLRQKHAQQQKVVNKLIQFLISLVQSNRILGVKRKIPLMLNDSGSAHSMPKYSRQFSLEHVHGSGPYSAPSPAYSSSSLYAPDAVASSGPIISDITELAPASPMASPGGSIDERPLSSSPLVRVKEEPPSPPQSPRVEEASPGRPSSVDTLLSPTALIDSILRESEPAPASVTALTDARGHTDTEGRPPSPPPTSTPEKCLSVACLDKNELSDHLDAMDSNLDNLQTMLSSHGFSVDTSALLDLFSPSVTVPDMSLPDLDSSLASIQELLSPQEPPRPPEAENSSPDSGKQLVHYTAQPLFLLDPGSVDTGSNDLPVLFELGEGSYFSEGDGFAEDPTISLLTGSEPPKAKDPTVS
# Procedure, shortened: as §1
# SPIC = biological target: T2, SPIC (Homo sapiens, UniProt Q8N5J4 1-248); details: protein: recombinant; tags: N-terminal GST; dsDNA, one strand shown
# T2 sequence: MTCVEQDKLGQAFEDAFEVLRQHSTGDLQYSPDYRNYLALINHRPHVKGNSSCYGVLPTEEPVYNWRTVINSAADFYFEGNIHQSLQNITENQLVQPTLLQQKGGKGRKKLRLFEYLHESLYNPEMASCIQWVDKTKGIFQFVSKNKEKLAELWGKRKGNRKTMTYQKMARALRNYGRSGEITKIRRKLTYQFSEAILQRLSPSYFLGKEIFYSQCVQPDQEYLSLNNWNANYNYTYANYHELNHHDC
# Procedure, shortened: as §1
# ELF4 = ELF4 (Homo sapiens, UniProt Q99607 1-663); details: protein: recombinant; tags: N-terminal GST; dsDNA, one strand shown
# Chain of ELF4 (Q99607 whole entry): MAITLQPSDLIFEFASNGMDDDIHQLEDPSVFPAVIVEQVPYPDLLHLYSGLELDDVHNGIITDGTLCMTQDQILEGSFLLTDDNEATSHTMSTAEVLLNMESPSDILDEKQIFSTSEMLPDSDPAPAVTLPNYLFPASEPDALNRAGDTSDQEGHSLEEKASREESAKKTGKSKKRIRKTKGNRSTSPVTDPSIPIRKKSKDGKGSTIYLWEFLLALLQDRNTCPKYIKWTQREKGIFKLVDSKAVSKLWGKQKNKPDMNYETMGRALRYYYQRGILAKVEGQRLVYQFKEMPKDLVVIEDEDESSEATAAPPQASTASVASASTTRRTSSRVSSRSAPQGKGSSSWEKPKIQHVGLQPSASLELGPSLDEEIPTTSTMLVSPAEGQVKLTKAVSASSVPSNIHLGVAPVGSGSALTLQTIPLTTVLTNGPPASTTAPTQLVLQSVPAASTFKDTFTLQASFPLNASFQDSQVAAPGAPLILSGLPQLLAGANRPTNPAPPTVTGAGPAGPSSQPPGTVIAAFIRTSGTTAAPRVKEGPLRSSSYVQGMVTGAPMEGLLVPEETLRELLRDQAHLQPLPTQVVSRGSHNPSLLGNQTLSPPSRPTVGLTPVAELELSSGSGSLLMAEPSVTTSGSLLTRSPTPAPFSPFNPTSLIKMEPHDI
# Procedure, shortened: as §1
# ELK4 = biological target: T3, ELK4 (Homo sapiens, UniProt P28324-2 1-405); details: protein: recombinant; tags: N-terminal GST; dsDNA, one strand shown
# T3 sequence: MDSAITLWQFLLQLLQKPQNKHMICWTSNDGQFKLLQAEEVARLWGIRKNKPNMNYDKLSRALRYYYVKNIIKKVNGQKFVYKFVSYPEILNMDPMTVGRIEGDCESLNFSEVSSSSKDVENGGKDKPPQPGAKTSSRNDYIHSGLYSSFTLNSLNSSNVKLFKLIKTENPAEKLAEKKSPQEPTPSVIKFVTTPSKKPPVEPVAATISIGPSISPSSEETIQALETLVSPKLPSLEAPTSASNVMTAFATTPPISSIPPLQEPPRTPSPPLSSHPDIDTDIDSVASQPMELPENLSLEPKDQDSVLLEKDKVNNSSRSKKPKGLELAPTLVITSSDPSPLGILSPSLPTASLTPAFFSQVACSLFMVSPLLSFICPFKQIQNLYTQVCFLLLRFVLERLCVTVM
# Procedure, shortened: as §1
# ETV2 = biological target: T4, ETV2 (Homo sapiens, UniProt O00321 1-342); details: protein: recombinant; tags: N-terminal GST; dsDNA, one strand shown
# T4 sequence: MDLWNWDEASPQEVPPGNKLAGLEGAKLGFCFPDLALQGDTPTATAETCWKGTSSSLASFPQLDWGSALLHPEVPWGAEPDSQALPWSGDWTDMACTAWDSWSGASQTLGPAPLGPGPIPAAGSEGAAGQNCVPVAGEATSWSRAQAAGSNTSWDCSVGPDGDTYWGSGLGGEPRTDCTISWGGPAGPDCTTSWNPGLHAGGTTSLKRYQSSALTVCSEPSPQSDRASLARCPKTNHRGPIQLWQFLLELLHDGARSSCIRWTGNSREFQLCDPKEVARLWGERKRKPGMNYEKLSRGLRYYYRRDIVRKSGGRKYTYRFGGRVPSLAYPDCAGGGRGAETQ
# Procedure, shortened: as §1
# ELF3 = biological target: T5, ELF3 (Homo sapiens, UniProt P78545 1-371); details: protein: recombinant; tags: N-terminal GST; dsDNA, one strand shown
# T5 sequence: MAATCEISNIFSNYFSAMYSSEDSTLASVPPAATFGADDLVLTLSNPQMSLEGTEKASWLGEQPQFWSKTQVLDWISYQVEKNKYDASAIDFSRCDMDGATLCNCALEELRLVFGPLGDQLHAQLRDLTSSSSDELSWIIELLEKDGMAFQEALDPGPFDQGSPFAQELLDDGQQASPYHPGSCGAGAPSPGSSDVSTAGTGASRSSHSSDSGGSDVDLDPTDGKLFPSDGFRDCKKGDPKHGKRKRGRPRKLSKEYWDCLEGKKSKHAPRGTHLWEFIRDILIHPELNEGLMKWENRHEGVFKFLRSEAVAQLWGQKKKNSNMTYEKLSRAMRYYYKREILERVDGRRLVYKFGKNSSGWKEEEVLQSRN
# Procedure, shortened: as §1
# CRX = CRX (Homo sapiens, UniProt O43186 1-299); details: protein: recombinant; tags: N-terminal GST; dsDNA, one strand shown
# Chain of CRX (O43186 whole entry): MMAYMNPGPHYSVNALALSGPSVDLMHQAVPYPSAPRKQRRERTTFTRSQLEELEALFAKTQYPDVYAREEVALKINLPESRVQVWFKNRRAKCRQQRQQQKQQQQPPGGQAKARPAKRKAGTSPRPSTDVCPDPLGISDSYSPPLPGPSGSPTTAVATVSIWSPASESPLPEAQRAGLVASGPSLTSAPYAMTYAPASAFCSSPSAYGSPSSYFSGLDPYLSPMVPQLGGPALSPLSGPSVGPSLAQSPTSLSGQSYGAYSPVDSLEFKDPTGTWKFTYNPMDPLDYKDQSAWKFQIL
# Procedure, shortened: as §1
# ETV1 = ETV1 (Homo sapiens, UniProt P50549 1-477); details: protein: recombinant; tags: N-terminal GST; dsDNA, one strand shown
# Chain of ETV1 (P50549 whole entry): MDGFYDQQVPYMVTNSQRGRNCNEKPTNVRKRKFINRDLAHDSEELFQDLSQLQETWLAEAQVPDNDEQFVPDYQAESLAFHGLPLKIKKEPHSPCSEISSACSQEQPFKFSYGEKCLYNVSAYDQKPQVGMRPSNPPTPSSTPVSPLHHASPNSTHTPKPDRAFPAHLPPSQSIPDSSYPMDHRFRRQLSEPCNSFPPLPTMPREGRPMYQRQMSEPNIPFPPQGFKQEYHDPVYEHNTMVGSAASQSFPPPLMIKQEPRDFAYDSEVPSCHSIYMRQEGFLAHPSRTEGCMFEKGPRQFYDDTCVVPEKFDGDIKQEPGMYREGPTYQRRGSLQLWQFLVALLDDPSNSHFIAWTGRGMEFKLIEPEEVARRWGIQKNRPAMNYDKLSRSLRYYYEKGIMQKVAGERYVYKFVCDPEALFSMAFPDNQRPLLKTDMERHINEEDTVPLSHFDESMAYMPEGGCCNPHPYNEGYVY
# Procedure, shortened: as §1
# ERF = biological target: T6, ERF (Homo sapiens, UniProt P50548 1-548); details: protein: recombinant; tags: N-terminal GST; dsDNA, one strand shown
# T6 sequence: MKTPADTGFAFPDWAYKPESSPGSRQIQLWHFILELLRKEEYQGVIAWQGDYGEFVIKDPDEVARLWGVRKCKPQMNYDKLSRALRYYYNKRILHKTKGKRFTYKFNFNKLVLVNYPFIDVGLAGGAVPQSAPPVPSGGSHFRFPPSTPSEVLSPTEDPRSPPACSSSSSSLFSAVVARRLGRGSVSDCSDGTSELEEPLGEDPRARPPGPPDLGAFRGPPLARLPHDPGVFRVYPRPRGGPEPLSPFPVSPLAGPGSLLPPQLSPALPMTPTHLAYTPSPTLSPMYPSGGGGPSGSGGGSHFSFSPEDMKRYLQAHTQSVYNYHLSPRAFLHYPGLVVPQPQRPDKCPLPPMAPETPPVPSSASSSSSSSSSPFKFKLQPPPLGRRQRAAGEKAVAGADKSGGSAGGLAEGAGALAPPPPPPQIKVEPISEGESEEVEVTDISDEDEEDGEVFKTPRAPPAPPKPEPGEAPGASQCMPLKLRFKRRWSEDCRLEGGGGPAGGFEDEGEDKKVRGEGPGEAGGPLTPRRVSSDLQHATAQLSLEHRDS
# Procedure, shortened: as §1
# ETV3L = biological target: T7, ETV3L (Homo sapiens, UniProt Q6ZN32 1-361); details: protein: recombinant; tags: N-terminal GST; dsDNA, one strand shown
# T7 sequence: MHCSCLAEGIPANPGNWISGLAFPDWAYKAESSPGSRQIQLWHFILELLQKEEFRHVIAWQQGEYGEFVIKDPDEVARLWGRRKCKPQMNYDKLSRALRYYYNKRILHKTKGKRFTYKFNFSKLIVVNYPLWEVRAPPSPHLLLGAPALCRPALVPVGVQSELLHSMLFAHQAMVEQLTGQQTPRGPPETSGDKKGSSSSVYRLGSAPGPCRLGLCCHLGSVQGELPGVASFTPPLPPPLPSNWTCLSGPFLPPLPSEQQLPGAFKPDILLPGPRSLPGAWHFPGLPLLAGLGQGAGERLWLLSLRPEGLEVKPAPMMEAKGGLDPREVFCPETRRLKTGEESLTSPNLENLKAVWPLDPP
# Procedure, shortened: as §1
# ETS2 = biological target: T8, ETS2 (Homo sapiens, UniProt P15036 1-469); details: protein: recombinant; tags: N-terminal GST; dsDNA, one strand shown
# T8 sequence: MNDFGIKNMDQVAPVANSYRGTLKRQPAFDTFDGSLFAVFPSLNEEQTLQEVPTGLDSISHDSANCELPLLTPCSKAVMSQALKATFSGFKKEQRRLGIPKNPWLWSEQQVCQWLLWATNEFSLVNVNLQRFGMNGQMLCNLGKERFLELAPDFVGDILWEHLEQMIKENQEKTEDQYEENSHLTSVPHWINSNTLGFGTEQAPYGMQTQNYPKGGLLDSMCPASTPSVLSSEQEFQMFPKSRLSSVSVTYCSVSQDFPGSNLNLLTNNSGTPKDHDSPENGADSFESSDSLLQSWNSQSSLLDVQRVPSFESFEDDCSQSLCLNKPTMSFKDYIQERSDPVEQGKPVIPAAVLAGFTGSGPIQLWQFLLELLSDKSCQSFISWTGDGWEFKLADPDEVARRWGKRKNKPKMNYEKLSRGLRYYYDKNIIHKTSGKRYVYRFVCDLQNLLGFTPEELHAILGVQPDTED
# Procedure, shortened: as §1
# SPDEF = biological target: T9, SPDEF (Homo sapiens, UniProt O95238 1-335); details: protein: recombinant; tags: N-terminal GST; dsDNA, one strand shown
# T9 sequence: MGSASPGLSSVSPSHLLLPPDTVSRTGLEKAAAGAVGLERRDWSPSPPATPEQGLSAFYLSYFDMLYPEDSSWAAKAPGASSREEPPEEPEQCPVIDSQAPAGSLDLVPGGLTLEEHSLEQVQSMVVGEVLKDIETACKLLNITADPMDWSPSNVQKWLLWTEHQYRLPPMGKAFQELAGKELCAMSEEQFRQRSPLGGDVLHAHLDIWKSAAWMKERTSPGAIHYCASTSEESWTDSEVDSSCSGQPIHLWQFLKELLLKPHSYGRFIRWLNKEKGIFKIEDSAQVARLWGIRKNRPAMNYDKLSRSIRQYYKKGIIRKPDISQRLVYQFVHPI
# Procedure, shortened: as §1
# ETV7 = biological target: T10, ETV7 (Homo sapiens, UniProt Q9Y603 1-341); details: protein: recombinant; tags: N-terminal GST; dsDNA, one strand shown
# T10 sequence: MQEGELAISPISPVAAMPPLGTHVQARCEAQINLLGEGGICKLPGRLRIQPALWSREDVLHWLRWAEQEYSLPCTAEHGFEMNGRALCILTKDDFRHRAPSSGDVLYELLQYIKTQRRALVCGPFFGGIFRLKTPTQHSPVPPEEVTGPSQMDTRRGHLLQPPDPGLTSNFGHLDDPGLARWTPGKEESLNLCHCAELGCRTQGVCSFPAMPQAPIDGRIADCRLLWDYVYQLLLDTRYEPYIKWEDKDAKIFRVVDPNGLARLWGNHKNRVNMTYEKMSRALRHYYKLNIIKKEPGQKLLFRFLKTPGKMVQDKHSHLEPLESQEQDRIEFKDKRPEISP
# Procedure, shortened: as §1
# ELF5 = biological target: T11, ELF5 (Homo sapiens, UniProt Q9UKW6-2 1-255); details: protein: recombinant; tags: N-terminal GST; dsDNA, one strand shown
# T11 sequence: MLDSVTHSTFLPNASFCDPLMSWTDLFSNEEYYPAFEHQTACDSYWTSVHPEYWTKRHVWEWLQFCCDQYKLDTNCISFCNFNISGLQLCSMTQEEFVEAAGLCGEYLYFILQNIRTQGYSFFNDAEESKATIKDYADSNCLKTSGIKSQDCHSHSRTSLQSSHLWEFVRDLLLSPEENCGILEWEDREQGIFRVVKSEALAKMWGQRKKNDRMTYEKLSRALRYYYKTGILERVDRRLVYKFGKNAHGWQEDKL
# Procedure, shortened: as §1
# ETV3 = biological target: T12, ETV3 (Homo sapiens, UniProt P41162-2 1-143); details: protein: recombinant; tags: N-terminal GST; dsDNA, one strand shown
# T12 sequence: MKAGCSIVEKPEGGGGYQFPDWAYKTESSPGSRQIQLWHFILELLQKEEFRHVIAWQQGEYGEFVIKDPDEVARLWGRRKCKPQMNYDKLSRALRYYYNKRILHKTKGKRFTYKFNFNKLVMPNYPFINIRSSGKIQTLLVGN
# Procedure, shortened: as §1
# ETV6 = ETV6 (Homo sapiens, UniProt P41212 1-452); details: protein: recombinant; tags: N-terminal GST; dsDNA, one strand shown
# Chain of ETV6 (P41212 whole entry): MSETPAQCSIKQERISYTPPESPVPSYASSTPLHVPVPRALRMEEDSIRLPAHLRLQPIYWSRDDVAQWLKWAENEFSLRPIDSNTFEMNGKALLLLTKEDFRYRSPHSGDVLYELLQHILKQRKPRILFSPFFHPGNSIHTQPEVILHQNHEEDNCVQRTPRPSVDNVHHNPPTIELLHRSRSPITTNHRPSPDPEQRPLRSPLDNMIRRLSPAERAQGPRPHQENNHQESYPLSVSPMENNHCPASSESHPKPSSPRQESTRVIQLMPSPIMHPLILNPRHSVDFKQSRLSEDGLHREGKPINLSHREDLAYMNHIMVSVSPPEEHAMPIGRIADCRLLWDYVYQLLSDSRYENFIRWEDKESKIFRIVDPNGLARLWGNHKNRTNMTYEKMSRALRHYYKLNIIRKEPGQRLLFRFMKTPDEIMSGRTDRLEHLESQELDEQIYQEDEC
# Procedure, shortened: as §1
sequence,measurement,setting,value
CGTCTT,binding signal,FEV,"1.33 fold enrichment (6-mer frequency, TF over GST control)"
same,binding signal,ETV5,"1.37 fold enrichment (6-mer frequency, TF over GST control)"
same,binding signal,HSF1,"1.31 fold enrichment (6-mer frequency, TF over GST control)"
same,binding signal,SPIC,"1.38 fold enrichment (6-mer frequency, TF over GST control)"
same,binding signal,ELF4,"1.38 fold enrichment (6-mer frequency, TF over GST control)"
same,binding signal,ELK4,"1.21 fold enrichment (6-mer frequency, TF over GST control)"
same,binding signal,ETV2,"1.29 fold enrichment (6-mer frequency, TF over GST control)"
same,binding signal,ELF3,"1.56 fold enrichment (6-mer frequency, TF over GST control)"
same,binding signal,CRX,"1.5 fold enrichment (6-mer frequency, TF over GST control)"
same,binding signal,ETV1,"1.48 fold enrichment (6-mer frequency, TF over GST control)"
same,binding signal,ERF,"1.24 fold enrichment (6-mer frequency, TF over GST control)"
same,binding signal,ETV3L,"1.4 fold enrichment (6-mer frequency, TF over GST control)"
same,binding signal,ETS2,"1.4 fold enrichment (6-mer frequency, TF over GST control)"
same,binding signal,SPDEF,"1.48 fold enrichment (6-mer frequency, TF over GST control)"
same,binding signal,ETV7,"1.41 fold enrichment (6-mer frequency, TF over GST control)"
same,binding signal,ELF5,"1.5 fold enrichment (6-mer frequency, TF over GST control)"
same,binding signal,ETV3,"1.44 fold enrichment (6-mer frequency, TF over GST control)"
same,binding signal,ETV6,"1.5 fold enrichment (6-mer frequency, TF over GST control)"
